Experimental data reported in PubChem BioAssay (NCI).
About 83,000 compounds went through this panel and 20% of them were active in at least one assay; those are over-represented in the sample as a whole.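 Treatment: one concentration, 48 hours, 96-well format. Scoring: percent growth, with anything below 10 considered active.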 A number with no mark means an inactive call. Calls of active or inactive are those of the source.

Each compound was assayed on MDA-MB-468 breast (assay: NCI-60 one-dose screen, 48 h (100 = growth as untreated, 0 = no growth, -100 = all killed)). Details: 10 µM unless noted.
In the case of `CN(C)c1ccc(C2Nc3ccccc3-n3cccc32)cc1` (stereo not given), the growth is reported as -50.4% (active).
With `COc1ccc(NC(=O)CCl)cc1` the growth was 73.6%.
`CCCCCCCCCCCCCCCCCCSC1=CC(=O)C(OC)=C(OC)C1=O` was tested, and the growth was 105%.
`CC[C@]12C=CCN3CC[C@]4(C(=C(C(=O)OC)C1)Nc1cc5c(cc14)[C@@H]1[C@H](O5)[C@@H](O)[C@@]4(CC)CC(C(=O)OC)=C5Nc6cc(OC)ccc6[C@@]56CCN1[C@@H]46)[C@@H]32` was tested, and the growth was -36.8% (active).
For `CC(C)C[C@@H]1N[C@@]2(C(=O)Nc3ccccc32)[C@@H](c2ccc(F)cc2)[C@@H]1C(=O)c1ccc(O)cc1`, the growth was 102%.
For `C[C@@H](O)[C@H]1C(=O)N2C(C(=O)O)=C(SCCN=CN)C[C@H]12`, the growth was -48.1% (active).
In the case of `COc1ccc(CCNC2=CC(=O)CCC2)cc1OC`, the growth is reported as 109%.
`CN1CCN(Cc2ccc(NC(=O)c3cncc(C#Cc4cnc(N)c5ncccc45)c3)cc2C(F)(F)F)CC1` was tested, and the growth was -43.8% (active).
In the case of `C=COC(=O)CCOCC(CC)CCCC` (stereo not given), the growth is reported as 104%.
Compound `CC#Cc1nc2ccccc2c(=O)[nH]1` has a growth of 14.8%.
For `CS(=O)(=O)c1ccc(-c2cc3c(oc2=O)-c2ccccc2OC3O)cc1` (stereo not given), the growth was 91.6%.
Compound `NNc1ccc(Cl)cc1Cl` has a growth of 91.5%.
`Nc1nc(Cl)cc(Cl)n1` showed a growth of 99.4%.
`NNC(=S)N1N=C(c2cc3ccccc3o2)CC1c1c[nH]c2ccccc12` (stereo not given) showed a growth of 15.3%.
For `Nc1ccc2ccc(N)cc2c1`, the growth was 75.8%.
`CC[C@@H](C)[C@H](NC(=O)Cn1cc(CNC(=O)[C@@H](NC(=O)OCc2ccccc2)C(C)C)nn1)C(=O)O` gave a growth of 98.5%.
For `CS(=O)(=O)c1ccc(-c2cnc3ccc(-c4cccc(S(C)(=O)=O)c4)nn23)cc1`, the growth was 6.54% (active).
In the case of `COC(=O)/C=C1/SC(=Nc2cccc(Cl)c2)N(CCc2c[nH]c3ccc(O)cc23)C1=O`, the growth is reported as 24.7%.
For `Cc1ccc2c(C(C[N+](=O)[O-])c3ccco3)c(-c3ccccc3)[nH]c2c1` (stereo not given), the growth was 8.5% (active).
In the case of `Cc1ccsc1[C@H]1c2[nH]c3ccccc3c2C[C@H]2C(=O)N(CCCCCCC(=O)NO)CC(=O)N12`, the growth is reported as 46.6%.
`CCOC(=O)c1ccccc1NC1=C(Cl)C(=O)c2nc(C)ccc2C1=O` showed a growth of 97.3%.
`O=[N+]([O-])c1ccc(N=Nc2cc(S(=O)(=O)O)c3cccc(S(=O)(=O)O)c3c2O)cc1` gave a growth of 118%.
Work on `NC1=NC(c2ccc(Cl)cc2)C2=C(N1)/C(=C/c1ccc(Cl)cc1)CCC2` (stereo not given) yielded a growth of 62.2%.
`CC(C)(CO)N(CCO)CCO` showed a growth of 95.1%.
For `CCOC(=O)c1ccc2nc(-c3c(C)nn(-c4ccccc4)c3N3CCOCC3)[nH]c2c1`, the growth was 105%.
Compound `COc1c(N2CC3CCCN(C(C)=O)C3C2)c(F)cc2c(=O)c(C(=O)N[C@H]3C(O)[C@@H](O)C(CO)O[C@H]3O)cn(C3CC3)c12` (stereo not given in full) has a growth of 98%.
Work on `CC(C)(C)n1cc(-c2ccnc(NCCCNS(=O)(=O)c3cccc(F)c3)n2)c(-c2ccc(Cl)c(O)c2)n1` yielded a growth of 104%.
With `CCCCCCCCN1C(=O)/C(=c2\sc3n(c2=O)C2C(NN=3)N(CC)C(=O)N2CC)c2ccccc21` (stereo not given) the growth was 68.3%.
Work on `CCCCC(CCCC)(S(=O)(=O)CC)S(=O)(=O)CC` yielded a growth of 98.2%.
In the case of `O=C(CCN1CCCC1)Nc1ccc2c(Nc3ccc(F)cc3)c3ccccc3nc2c1`, the growth is reported as -66.6% (active).
Work on `S=C=Nc1ccc2ccccc2c1` yielded a growth of 97.3%.
`CCC(=O)Nc1cc(Nc2cc(NC3CC3)n3ncc(C#N)c3n2)ccc1C` was tested, and the growth was 1.64% (active).
For `C=CCn1cc(-c2nc3ccccc3s2)c2cc(-c3ccc4c5c(cccc35)C(=O)N(N)C4=O)ccc21`, the growth was 95.4%.
`Cc1cccc(NC(=O)c2sc3nc4c(cc3c2N)CCC4)c1C` gave a growth of 10.6%.
For `O=C1NC(=C(Cl)Cl)/C(=N/S(=O)(=O)N2CCCCC2)N1`, the growth was -38% (active).
With `O=[N+]([O-])c1cccc(N=C(Nc2cccc([N+](=O)[O-])c2)c2ccccc2)c1` the growth was 43.2%.
With `Cc1cccc(-c2nc(C(C)C)sc2-c2ccnc(NCCCNS(=O)(=O)c3ccc(Cl)cc3)c2)c1` the growth was 55.2%.
`Cc1cc2c(cc1C)N(C(=O)CCl)CCN2C(=O)CCl` was tested, and the growth was -76% (active).
`O=C1NN(C(=O)c2ccc(Cl)cc2)C(c2ccccc2)=N/C1=C\c1ccc(F)cc1` was tested, and the growth was 67.9%.
`C[C@@H]1CC[C@@H]2[C@@H]1[C@H](OC(=O)/C=C/c1ccccc1)[C@]1(c3ccccc3)C[C@@H](OC(=O)CO)[C@@]2(C)O1` was tested, and the growth was 87.5%.
